KB-3-1 cytotox: KB-3-1 parental cell cytotoxicity | actives 1.4% (n = 400,000) | KB-3-1 viability, CellTiter-Glo ATP luminescence, 72 h | Potency, µM (series often up to 46.1 µM), hits mostly cytotoxic | AID 1347075; note: potency is the fitted concentration of half-maximal effect; % is set by controls: 0 for no effect and ±100 for the full control effect; nearly all actives have a fitted effect of over 60% in size
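Using CellTiter-Glo luminescence, growth of non-resistant KB-3-1 adenocarcinoma cells is assessed 72 h after pin-tool compound addition at 37 °C. Normalized responses across the concentration series yield fitted curves.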
SW480 rereplic: induces DNA re-replication in SW480 colon adenocarcinoma cells; SW480 DNA re-replication, Hoechst DNA content imaging, 48 h; Potency, µM (top dose mostly 46.1 µM), for the others: top-dose re-replication activation, most hits filed as activators; actives 1.8% (n = 340,000); AID 624297; note: potency is the fitted concentration of half-maximal effect; % of control where 0% means no effect; nearly all actives have a fitted effect of over 55% in size
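First, 250 cells per well were seeded. Next, compound or vehicle (23 nL) was pinned in, plates sat 48 hr at 37 C. Finally Hoechst was added for 40 min before fluorescence scanning.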
KCNH2 WT inh: blocks the wildtype human KCNH2 potassium channel. activity change, % at 1.84 µM. AID 720551. U2OS, BacMam KCNH2, thallium flux FluxOr; active compounds read low. actives 0.37% (n = 340,000). Q12809;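 active = maximum activity change below -70%; inconclusive = maximum activity change between -70% and -50%; inactive = maximum activity change above -50%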; note: % is set by controls: 0 for no effect and ±100 for the full control effect
Target sequence (Q12809 whole entry, looked up): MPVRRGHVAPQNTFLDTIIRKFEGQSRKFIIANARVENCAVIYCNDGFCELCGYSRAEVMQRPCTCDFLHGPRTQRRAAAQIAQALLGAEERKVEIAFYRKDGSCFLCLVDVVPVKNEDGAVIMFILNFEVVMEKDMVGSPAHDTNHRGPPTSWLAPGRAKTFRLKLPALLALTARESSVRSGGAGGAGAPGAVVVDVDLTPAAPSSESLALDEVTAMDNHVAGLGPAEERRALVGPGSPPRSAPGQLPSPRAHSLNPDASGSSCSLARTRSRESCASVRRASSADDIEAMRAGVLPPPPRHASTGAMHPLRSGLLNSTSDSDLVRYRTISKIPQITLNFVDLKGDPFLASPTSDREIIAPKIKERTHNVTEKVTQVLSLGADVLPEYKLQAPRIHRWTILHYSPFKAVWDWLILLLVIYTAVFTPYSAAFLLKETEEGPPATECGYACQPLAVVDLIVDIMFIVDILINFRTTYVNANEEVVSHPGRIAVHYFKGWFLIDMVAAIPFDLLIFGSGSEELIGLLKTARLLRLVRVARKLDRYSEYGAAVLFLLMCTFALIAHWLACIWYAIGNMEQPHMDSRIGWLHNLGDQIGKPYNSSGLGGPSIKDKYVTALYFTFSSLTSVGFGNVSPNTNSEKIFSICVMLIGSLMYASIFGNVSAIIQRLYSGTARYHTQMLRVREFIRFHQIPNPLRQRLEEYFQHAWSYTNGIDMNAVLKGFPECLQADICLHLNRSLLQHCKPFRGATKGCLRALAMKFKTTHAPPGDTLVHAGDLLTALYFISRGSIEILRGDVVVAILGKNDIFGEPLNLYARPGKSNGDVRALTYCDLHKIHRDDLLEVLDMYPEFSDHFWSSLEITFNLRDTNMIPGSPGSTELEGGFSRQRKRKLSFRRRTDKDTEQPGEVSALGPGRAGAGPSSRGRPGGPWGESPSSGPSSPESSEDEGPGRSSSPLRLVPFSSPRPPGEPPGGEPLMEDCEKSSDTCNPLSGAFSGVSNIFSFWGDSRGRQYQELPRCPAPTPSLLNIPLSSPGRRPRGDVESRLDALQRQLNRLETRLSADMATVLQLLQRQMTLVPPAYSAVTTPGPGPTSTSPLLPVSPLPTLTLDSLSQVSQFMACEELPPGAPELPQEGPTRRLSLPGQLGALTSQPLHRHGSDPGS
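U2OS cells were transduced with wild-type KCNH2 virus (2.03 x 10^8 / mL) for 4 h at room temperature, then cultured overnight at 37 C. Thallium flux was read with FluxOr dye. Rate constants were normalized to DMSO controls.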
MCF10A rereplic: inducers of DNA re-replication in MCF 10A breast cells; MCF 10A DNA re-replication, Hoechst nuclear intensity, 48 h; Potency, µM (series often up to 46.1 µM), without a hit: top-dose activity, positive = re-replication, most hits filed as activators; actives 2.9% (n = 350,000); AID 624296; note: potency is the fitted concentration of half-maximal effect; % of control where 0% means no effect; nearly all actives have a fitted effect of over 50% in size
KCNH2 3.1 block: KCNH2 3.1 (human) potassium channel inhibition; U2OS KCNH2 3.1, thallium flux FluxOr; active compounds read low; activity change, % (tested at about 1.8 µM); actives 0.95% (n = 340,000); AID 720553;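 active = maximum activity change below -70%; inconclusive = maximum activity change from -70% to -50%; inactive = maximum activity change above -50%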;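 note: thallium influx rate constant from kinetic fluorescence after stimulation buffer; % is set by controls: 0 for no effect and ±100 for the full control effect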
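Normalized rate constant (relative to positive and negative DMSO controls) derived from a 2 min kinetic fluorescence read after stimulation; U2OS cells expressing the 3.1 isoform via virus at 1.77 x 10^8 /mL.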
KB-V1 MDR tox: kills drug-selected multidrug resistant KB-V1 cells. KB-V1 MDR cells viability, CellTiter-Glo, 72 h. Potency, µM (highest dose often 46.1 µM), most hits filed as cytotoxic. actives 3.4% (n = 400,000). AID 1347076; note: potency is the fitted concentration of half-maximal effect; % is set by controls: 0 for no effect and ±100 for the full control effect; nearly all actives have a fitted effect of over 60% in size
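qHTS viability screen in drug-selected KB-V1 MDR cells: 72 h compound treatment at 37 degrees C, ATP luminescence end point.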
* hit, by the source's call. Rows were chosen to be rich in hits. Some 7.6% of all compounds tested hit in one or more screens of this group. Unless noted, calls come from the whole dose curve; as a rule, active = well fitted curve in the direction sought with a large enough effect; inconclusive = small, poorly fitted or top-dose-only effect, or another doubt; inactive = no such curve, though single readings can be large; an effect the other way counts as inactive or inconclusive.

Results for CCN1C(=O)[C@@H]2[C@@H](c3ccc(-c4ccc(Cl)c(Cl)c4)c(OC)c3)N3CCC[C@@]3(C(=O)OC)[C@@H]2C1=O ?
KB-3-1 cytotox: inactive; SW480 rereplic: 0.8%; KCNH2 WT inh: 1.9; MCF10A rereplic: inconclusive; KCNH2 3.1 block: -15.7; KB-V1 MDR tox: inconclusive

What do the screens show for `CCCCCCCCCC[n+]1ccc(/C=C/c2c(C)[nH]c3ccccc23)cc1`?
KB-3-1 cytotox: 1.3µM*; KB-V1 MDR tox: inconclusive

Results for CCN(CC)CC(C)(C)NS(=O)(=O)c1ccc(Cl)cc1 ?
KB-3-1 cytotox: inactive; SW480 rereplic: inconclusive; KCNH2 WT inh: -8.6; MCF10A rereplic: 2.5%; KCNH2 3.1 block: -18.4; KB-V1 MDR tox: inactive

What do the screens show for `NS(=O)(=O)c1ccc(N2N=C(c3ccccc3)CC2c2cccc(Cl)c2)cc1` (centres undefined)?
KB-3-1 cytotox: inactive; SW480 rereplic: 3.66µM*; KCNH2 WT inh: 8.5; MCF10A rereplic: inconclusive; KCNH2 3.1 block: -4.0; KB-V1 MDR tox: inactive

What do the screens show for `CC(C)c1ccc(/C=C/c2[nH]c(=O)[nH]c(=O)c2[N+](=O)[O-])cc1`?
KB-3-1 cytotox: inactive; SW480 rereplic: -5.9%; KCNH2 WT inh: -0.9; MCF10A rereplic: 18.4µM*; KCNH2 3.1 block: 5.2; KB-V1 MDR tox: inactive

Results for CCc1ccc(OCc2n[nH]c(=S)n2C(C)CCCC(C)C)cc1 (centres undefined) ?
KB-3-1 cytotox: inactive; SW480 rereplic: -3.3%; KCNH2 WT inh: 3.7; MCF10A rereplic: 13µM*; KCNH2 3.1 block: 13.1; KB-V1 MDR tox: inactive

Results for COc1cccc(-c2cc(C(F)(F)F)c(C#N)c(=O)[nH]2)c1 ?
KB-3-1 cytotox: inactive; SW480 rereplic: 2.0%; KCNH2 WT inh: 4.5; MCF10A rereplic: 18.4µM*; KCNH2 3.1 block: -1.4; KB-V1 MDR tox: inactive

How did CN1CCN(C(=O)c2ccccc2Nc2ccc(SC(F)F)cc2)CC1 do in these assays?
KB-3-1 cytotox: inactive; SW480 rereplic: -4.1%; KCNH2 WT inh: 17.6; MCF10A rereplic: 1.4%; KCNH2 3.1 block: -2.2; KB-V1 MDR tox: inactive

How did COc1ccccc1N1CCN(C(=O)c2sc3nc(C)nc(N4CCN(c5ccccn5)CC4)c3c2C)CC1 do in these assays?
KB-3-1 cytotox: inconclusive; SW480 rereplic: 13.1%; KCNH2 WT inh: -8.5; MCF10A rereplic: inconclusive; KCNH2 3.1 block: -22.3; KB-V1 MDR tox: inconclusive

Results for N#Cc1c(C(F)(F)F)cc(-c2ccccc2Cl)[nH]c1=O ?
KB-3-1 cytotox: inconclusive; SW480 rereplic: 6.8%; KCNH2 WT inh: -2.0; MCF10A rereplic: 14.6µM*; KCNH2 3.1 block: 2.3; KB-V1 MDR tox: inconclusive

How did CCCN1CCN(C(=O)c2cc(COc3ccc4ncccc4c3)on2)CC1 do in these assays?
KB-3-1 cytotox: inconclusive; SW480 rereplic: -1.9%; KCNH2 WT inh: -13.2; MCF10A rereplic: 8.9%; KCNH2 3.1 block: -5.7; KB-V1 MDR tox: inconclusive

Results for COc1ccc(-n2ncc3c(NCc4cccs4)ncnc32)cc1 ?
KB-3-1 cytotox: inactive; SW480 rereplic: 19.7%; KCNH2 WT inh: 3.2; MCF10A rereplic: -5.0%; KCNH2 3.1 block: -29.0; KB-V1 MDR tox: inactive

How did Cc1ccc(Cl)c(NC(=O)CSc2cccc[n+]2[O-])c1Cl do in these assays?
KB-3-1 cytotox: inactive; SW480 rereplic: -6.2%; KCNH2 WT inh: 3.5; MCF10A rereplic: 0.4%; KCNH2 3.1 block: -9.3; KB-V1 MDR tox: inactive

What do the screens show for `O=[N+]([O-])c1cc(C(F)(F)F)ccc1NC1CCN(Cc2ccccc2)C1` (centres undefined)?
KB-3-1 cytotox: inconclusive; SW480 rereplic: 1.8%; KCNH2 WT inh: -80.3*; MCF10A rereplic: 6.1%; KCNH2 3.1 block: -90.8*; KB-V1 MDR tox: inactive

What do the screens show for `N#C/C(=C/c1cn(-c2ccccc2)nc1-c1cccc(OCc2ccccc2)c1)C(=O)NCCCn1ccnc1`?
KB-3-1 cytotox: inactive; SW480 rereplic: inconclusive; KCNH2 WT inh: 10.7; MCF10A rereplic: 13µM*; KCNH2 3.1 block: -47.3; KB-V1 MDR tox: 9.2µM*

Assay outcomes: PubChem, National Center for Advancing Translational Sciences (NCATS)
